Hits are enriched below; roughly 7.5% of the tested compounds scored in any of these assays.
VACV Venus inh: vaccinia inhibition (Venus reporter); AID 720580; 330,000 compounds, 0.46% hits; Vaccinia virus Venus reporter expression, fluorescence; Potency, µM (titrated, usually from 36.5 µM), most hits filed as inhibitors; calls by dose curve; tested in A549 cells; also: nearly all actives have a fitted effect of over 30% in size
HCMV antiviral: blocks human cytomegalovirus replication. HFF cells, HCMV-luciferase reporter, 72 h; active compounds read low. activity change, negative = inhibition, % at 57.5 µM. 410,000 compounds, 4.5% hits; in the data active = activity change below about -60%; inconclusive = no clear call, values can overlap the other calls; inactive = above about -39%
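Cell-based, HFFs, 1000 cells/well, 16 h 37C; cpds in DMSO + HCMV-luc, MOI 1 PFU/cell; 72 h 37C; OneGlo luminescence after 5 min RT; norm. to buffer vs Salinomycin 10uM.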
Giardia FBPA inh: Giardia lamblia aldolase inhibition; A8B2U2; Potency, µM (doses to about 59.6 µM), most hits filed as inhibitors; 290,000 compounds, 0.71% hits; purified Giardia FBPA; also: nearly all actives have a fitted effect of over 55% in size
Target sequence (A8B2U2 whole entry, looked up): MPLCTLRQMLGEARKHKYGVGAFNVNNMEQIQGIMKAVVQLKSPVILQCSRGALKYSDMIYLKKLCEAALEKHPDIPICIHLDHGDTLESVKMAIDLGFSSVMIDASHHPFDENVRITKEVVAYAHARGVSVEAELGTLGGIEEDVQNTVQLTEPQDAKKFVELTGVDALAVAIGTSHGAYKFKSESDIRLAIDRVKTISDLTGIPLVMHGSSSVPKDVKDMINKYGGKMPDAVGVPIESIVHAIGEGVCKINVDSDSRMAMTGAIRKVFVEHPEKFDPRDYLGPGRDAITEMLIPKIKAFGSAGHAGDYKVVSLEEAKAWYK
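40 nM FBPA preincubated 10 min at RT with compound (up to 57.5 uM final), then substrate plus GAPDH/TPI/NAD/arsenate coupling and diaphorase/resazurin added. Fluorescence read after 20 min at RT, 525/598 nm.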
FMDV inh: antivirals against foot and mouth disease virus | Potency, µM (doses to about 57.9 µM), hits mostly inhibitors | 410,000 compounds, 1.2% hits | FMDV antiviral cell-based qHTS; calls by dose curve; tested in HEK293T cells; also: read-out not given here; nearly all actives have a fitted effect of over 45% in size
Vaccinia mCherry: vaccinia inhibition (mCherry reporter); Vaccinia virus mCherry reporter infection, fluorescence; 310,000 compounds, 0.63% hits; Potency, µM (titrated, usually from 36.5 µM), actives largely listed as inhibitors; calls by dose curve; tested in A549 cells; also: nearly all actives have a fitted effect of over 35% in size
HCV inhibitor: blocks hepatitis C virus | Potency, µM (titrated, usually from 41.8 µM), actives largely listed as inhibitors | Huh7.5.1 HCVcc-Cre infection, luciferase reporter, 44 h | 340,000 compounds, 3.4% hits
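Cells (1,000/well) were plated 4 h before compound, then infected with HCVcc-Cre virus (~0.5 moi). After 44 h further culture, infection was read as luciferase luminescence following a 15 min substrate incubation at room temperature.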
Each line names hits and unclear results; the compound was inactive in the other large screens. Unless noted, calls follow the shape of the dose curve; as a rule, active = well fitted curve in the direction sought with a large enough effect; inconclusive = small, poorly fitted or top-dose-only effect, or another doubt; inactive = no such curve, though single readings can be large; an effect the other way counts as inactive or inconclusive.

CCn1c(C(=O)N2CCCC(C(=O)NCCCc3ccccc3)C2)cc2sccc21 (stereo not given)	HCMV antiviral -70, Vaccinia mCherry inconclusive, HCV inhibitor inconclusive (no result: FMDV inh)
O=C(N/N=C\c1ccc(Cl)s1)C1COc2ccccc2O1 (stereo not given)	none (no result: VACV Venus inh, Vaccinia mCherry)
CC(C)(C)c1ccc(NC(=O)Nc2ccc(F)cc2)cc1	Vaccinia mCherry inconclusive, HCV inhibitor 10µM
COc1ccc(C(=O)Nc2ccc(Cl)c(S(=O)(=O)N3CCOCC3)c2)cc1	HCMV antiviral -76, FMDV inh 25µM, HCV inhibitor 8.9µM (no result: Giardia FBPA inh)
Cc1ccccc1S(=O)(=O)N1C[C@@H]2C(C(=O)C[C@@H]3C(=O)N(C)C(=O)[C@@H]32)[C@@H]1c1ccc(Cl)cc1 (stereo not given in full)	Vaccinia mCherry inconclusive (no result: Giardia FBPA inh, HCV inhibitor)
c1cncc(OC2CCN(Cc3ccc4c(c3)CN(Cc3ccc5c(c3)OCCO5)CCO4)CC2)c1	none (no result: HCMV antiviral, Giardia FBPA inh, HCV inhibitor)
Cc1ccc(S(=O)(=O)NCC(=O)N2CCOCCOCCOCC2)cc1	none
CC(Sc1nc(N(C)C)nc(N2CCOCC2)n1)C(=O)Nc1ccccc1 (stereo not given)	HCV inhibitor inconclusive (no result: Vaccinia mCherry)
Cc1sc2ncnc(NCCN3CCOCC3)c2c1C	HCMV antiviral -76, Giardia FBPA inh inconclusive, FMDV inh inconclusive, HCV inhibitor 11µM (no result: VACV Venus inh, Vaccinia mCherry)
O=C(NC(=S)Nc1ccc(N2CCCCC2)c(Cl)c1)c1ccc2c(c1)OCCO2	VACV Venus inh inconclusive, HCMV antiviral -63, FMDV inh inconclusive, Vaccinia mCherry inconclusive, HCV inhibitor 3.5µM
CC(C)Oc1ccc(C(=O)NNC(=O)c2ccccc2C(=O)O)cc1	none
CN1C(=O)C(O)(CC(=O)/C=C/c2ccco2)c2cc(Br)ccc21 (stereo not given)	HCV inhibitor 11µM (no result: VACV Venus inh, Vaccinia mCherry)
CCc1ccc(-n2c(=O)c3c4c(sc3n(Cc3ccc(F)cc3)c2=O)CCCC4)cc1	none (no result: Giardia FBPA inh, HCV inhibitor)
Cc1ccc2oc(=O)c3cnn(CC(=O)Nc4ccccc4N4CCN(C)CC4)c3c2c1	HCMV antiviral inconclusive, HCV inhibitor 14µM
Cn1c2ccccc2c(=O)c2cc(C#CC3(O)CCCCC3)ccc21	FMDV inh 25µM
Cc1ccc(Cl)cc1NC(=O)C1CCCN(S(=O)(=O)c2c(C)noc2C)C1 (stereo not given)	FMDV inh inconclusive
Cc1cc(C)c(S(=O)(=O)Nc2cccc(-c3cn4ccccc4n3)c2)c(C)c1	HCMV antiviral -87 (no result: Giardia FBPA inh, HCV inhibitor)
COc1ccccc1N1CCN(c2ncnc3c2cnn3-c2cc(Cl)ccc2C)CC1	VACV Venus inh 10µM, HCMV antiviral inconclusive, FMDV inh 11µM, Vaccinia mCherry 10µM (no result: Giardia FBPA inh, HCV inhibitor)
CN[C@H]1CCc2cc(OC)c(OC)c(OC)c2-c2ccc(N(C)CC(OC)OC)c(=O)cc21	HCMV antiviral -74 (no result: VACV Venus inh, Vaccinia mCherry)
O=C1NC(Cc2ccc(O)cc2)c2nc3ccc(F)cc3c(=O)n2-c2cc3ccccc3cc21 (stereo not given)	VACV Venus inh inconclusive, HCMV antiviral -101, FMDV inh inconclusive, Vaccinia mCherry inconclusive (no result: Giardia FBPA inh, HCV inhibitor)
CCCN1C(=O)/C(=C/c2ccc(N3CCOCC3)cc2)NC1=S	none (no result: VACV Venus inh, Vaccinia mCherry)
COc1ccc2nc(C)cc(Nc3ccc(N4CCN(C)CC4)cc3)c2c1	VACV Venus inh 10µM, HCMV antiviral -102, Vaccinia mCherry inconclusive, HCV inhibitor 10µM
CCC1CN(CC(=O)NC(c2ccccn2)C(F)(F)F)Cc2cc(OC)ccc2O1 (stereo not given)	none (no result: HCMV antiviral, Giardia FBPA inh, HCV inhibitor)
CCc1cccc2[nH]c3cc([N+](=O)[O-])ccc3c12	HCMV antiviral -61, Vaccinia mCherry inconclusive, HCV inhibitor inconclusive
CC(CNC(=O)c1ccc(Cn2c(SCc3ccccc3)nc3cccnc32)cc1)c1ccccc1 (stereo not given)	none (no result: Giardia FBPA inh, HCV inhibitor)
O=C(NC1CC1)c1ccccc1	none (no result: Giardia FBPA inh, HCV inhibitor)
COc1cccc(CN2CCC(C(=O)Nc3ccc(-c4cccc(C)c4)cc3)CC2)c1O	FMDV inh inconclusive, HCV inhibitor 10µM (no result: VACV Venus inh, Vaccinia mCherry)
COc1ccc2c(c1)CCC/C(C)=C/C(=O)c1ccccc1O2	none (no result: VACV Venus inh, Giardia FBPA inh, FMDV inh, Vaccinia mCherry, HCV inhibitor)
Cc1ccc(C(=O)Nc2ccc(N3CCN(C(=O)c4ccco4)CC3)cc2)cc1	none

Bioassay records deposited in PubChem by National Center for Advancing Translational Sciences (NCATS).
